These results are taken from PubChem BioAssay (NCATS).

SMILES strings stand for the structures. Results filed as inconclusive are left out. Where a call stands in place of a potency, no number is given. Calls of active or inactive are those of the source. The call rests on the fitted dose curve; in most records, active means well fitted curve in the direction sought with a large enough effect; inconclusive means small, poorly fitted or top-dose-only effect, or another doubt; inactive means no such curve, though single readings can be large; an effect the other way counts as inactive or inconclusive.

Tested on in the first assay: not listed separately
Description: MultiTox-Fluor Cytotoxicity Assay - LYMP1-002 - Live Cells (AID 955).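 Further: cells exposed to compound for 16 hours.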 Further: potency means the concentration at half of the fitted maximal effect. The settings on record: LYMP1-002 lymphoblastoid live-cell protease fluorescence viability; series mostly up to 46.1 µM. In short, it runs like this: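 After 16 h compound exposure at 37 C, live LYMP1-002 lymphoblastoid cells (2500/well) were quantified by cleavage of cell-permeant GF-AFC substrate, read at 405/510 nm after 60 min. Concentration-response fitted with Hill equation for AC50.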
For `CC(C)CCON=O`, the Potency result is “inactive”.

Regarding `NNC(N)=O`, the Potency result is “inactive”.

As for `O=[N+]([O-])c1ccccc1`, the Potency entry is “inactive”.

In the case of `ClCC1CO1` (stereo unspecified), the Potency result was “inactive”.

Turning to `O=Cc1ccco1`, the Potency entry is “inactive”.

Regarding `C[C@H]1CC[C@@H]2[C@@H](C)[C@H]3[C@H](C[C@H]4[C@@H]5CC=C6CC(O[C@@H]7O[C@H](CO)[C@H](O)[C@H](O[C@@H]8O[C@H](CO)[C@@H](O)[C@H](O)[C@H]8O)[C@H]7O[C@H]7O[C@@H](C)[C@H](O)[C@@H](O)[C@H]7O)CC[C@]6(C)[C@H]5CC[C@]34C)N2C1` (stereo partly specified), the Potency is 12.6 µM (active).

Turning to `ClC(Cl)(Cl)Cl`, the Potency result is “inactive”.

`[O]=[Cd]`: the Potency result is “inactive”.

Take `O=C/C=C/c1ccccc1`: the Potency result is “inactive”.

On to `C[C@H]1CCC[C@H](O)CCCCCc2cc(O)cc(O)c2C(=O)O1`, for which the Potency result was “inactive”.

Take `O=CC=O`: the Potency result was “inactive”.

For the compound `O=C(O)C(Cl)(Cl)Cl`, the Potency entry was “inactive”.

`O=C1C=CC(=O)C=C1`: the Potency entry is “inactive”.

A further assay deals with Alpha-galactosidase (Coffea arabica) (UniProt Q42656). In words: Counterscreen for Glucocerebrosidase Inhibitors: qHTS Assay for Coffee Bean alpha-Galactosidase at pH 4.5 (AID 957). Particulars: purified coffee bean alpha-galactosidase, fluorogenic substrate; series mostly up to 76.9 µM. A digest of the protocol: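 Fluorogenic qHTS at pH 4.5 (citrate buffer with Tween-20): 2 nM enzyme, 80 uM 4-MU-alpha-galactoside substrate, compound titrated 0.7 nM to 77 uM, 20 min room temperature. Glycine/NaOH stop; 4-MU read Ex 365/Em 440; Hill-equation AC50 against no-enzyme and enzyme controls.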
Chain of Alpha-galactosidase (Coffea arabica) (Q42656 whole entry, looked up): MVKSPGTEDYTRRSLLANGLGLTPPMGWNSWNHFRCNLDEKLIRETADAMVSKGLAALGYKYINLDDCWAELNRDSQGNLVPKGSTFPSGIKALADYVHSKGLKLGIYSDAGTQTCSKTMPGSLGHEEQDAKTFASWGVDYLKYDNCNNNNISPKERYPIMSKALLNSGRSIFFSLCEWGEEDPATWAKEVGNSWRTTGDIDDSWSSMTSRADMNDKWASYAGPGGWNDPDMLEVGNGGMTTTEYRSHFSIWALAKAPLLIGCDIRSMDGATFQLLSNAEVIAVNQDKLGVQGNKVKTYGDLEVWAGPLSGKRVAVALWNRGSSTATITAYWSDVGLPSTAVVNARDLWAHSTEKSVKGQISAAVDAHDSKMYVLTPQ
Background: The purpose of a counterscreen is to sort out artefacts and off-target activity.
For the compound `CN1CCc2cccc(Cl)c2CC1`, the call was inactive.

As to `NNC(N)=O`, the compound was called inactive.

Consider `COc1ccc2[nH]c3c(c2c1)CCNC3`, for which the call was inactive.

For the compound `NNC(=O)c1ccc(O)cc1`, the call was inactive.

With `CC(C)NP(=O)(NC(C)C)OP(=O)(NC(C)C)NC(C)C`, the call was inactive.

As to `C[N+]1(C)[C@@H]2CC[C@H]1CC(OC(=O)c1c[nH]c3ccccc13)C2` (stereo partly specified), the compound was classed as inactive.

With `Cc1c2ccncc2c(C)c2c1[nH]c1ccccc12`, the compound was called inactive.

With `C[C@@H]1O[C@H](C[N+](C)(C)C)CS1`, the result was inactive.

As for `CCCN(CCC)CCc1c[nH]c2ccc(C(N)=O)cc12`, the compound was classed as inactive.

As for `CCN(CCCl)Cc1ccccc1Br`, the call was inactive.

Consider `CNC(=O)OCC[N+](C)(C)C`, for which the result was inactive.

Consider `CCCN(CCC)CCc1ccc(O)c(O)c1`, for which the compound was called inactive.

Take `C[N+](C)(C)CC#CCOC(=O)Nc1cccc(Cl)c1`: the compound was classed as inactive.

For `CCCN(CCC)[C@H]1CCc2c(F)ccc(O)c2C1`, the compound was classed as inactive.

As to `NCCc1c[nH]c2ccc(C(N)=O)cc12`, the outcome was inactive.

For `NC(N)=NOCC[C@H](N)C(=O)O`, the compound was classed as inactive.

For the compound `O=C1C=CC(=O)C=C1`, the compound was called inactive.

Tested on in another assay: not listed separately
Description: MultiTox-Fluor Cytotoxicity Assay - LYMP1-002 - Dead Cells (AID 960). Further: nearly all actives have a fitted effect of over 60% in size. Particulars: LYMP1-002 lymphoblastoid cells, dead-cell protease fluorescence; series mostly up to 46.1 µM. In short, it runs like this: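 Dead-cell fluorescence (Ex/Em 485/520) after 16 h compound exposure at 37 C of LYMP1-002 lymphoblastoid cells in complete medium; AC50 by Hill equation, with data scaled between DMSO and 15 uM tetraoctylammonium bromide.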
For the compound `CC(C)CCON=O`, the Potency entry is “inactive”.

Take `NNC(N)=O`: the Potency result is “inactive”.

As to `O=[N+]([O-])c1ccccc1`, the Potency entry was “inactive”.

`ClCC1CO1` (stereo unspecified): the Potency result is “inactive”.

Take `O=Cc1ccco1`: the Potency result was “inactive”.

As for `C[C@H]1CC[C@@H]2[C@@H](C)[C@H]3[C@H](C[C@H]4[C@@H]5CC=C6CC(O[C@@H]7O[C@H](CO)[C@H](O)[C@H](O[C@@H]8O[C@H](CO)[C@@H](O)[C@H](O)[C@H]8O)[C@H]7O[C@H]7O[C@@H](C)[C@H](O)[C@@H](O)[C@H]7O)CC[C@]6(C)[C@H]5CC[C@]34C)N2C1` (stereo partly specified), the Potency entry is “inactive”.

For `ClC(Cl)(Cl)Cl`, the Potency entry was “inactive”.

For the compound `[O]=[Cd]`, the Potency result is “inactive”.

Consider `O=C/C=C/c1ccccc1`, for which the Potency result was “inactive”.

As to `C[C@H]1CCC[C@H](O)CCCCCc2cc(O)cc(O)c2C(=O)O1`, the Potency entry is “inactive”.

For `O=CC=O`, the Potency result is “inactive”.

Take `O=C(O)C(Cl)(Cl)Cl`: the Potency entry was “inactive”.

Tested on in another assay: not listed separately
Description: MultiTox-Fluor Cytotoxicity Assay - LYMP1-003 - Dead Cells (AID 961). Further: nearly all actives have a fitted effect of over 70% in size. Further: potency means the concentration at half of the fitted maximal effect. The settings on record: LYMP1-003 lymphoblastoid cells, dead-cell protease fluorescence; series mostly up to 92.2 µM. A digest of the protocol: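 LYMP1-003 lymphoblastoid, 2500 cells/well, 5 hr settle then 16 hr cpd at 37 C; MultiTox-Fluor reagent 60 min RT; Ex/Em 485/520 dead-cell signal; norm. DMSO = 0%, 15 uM tetraoctylammonium bromide = 100%; Hill AC50.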
For the compound `CC(C)CCON=O`, the Potency entry was “inactive”.

Regarding `NNC(N)=O`, the Potency result is “inactive”.

As to `O=[N+]([O-])c1ccccc1`, the Potency result is “inactive”.

Take `ClCC1CO1` (stereo unspecified): the Potency entry is “inactive”.

As to `O=Cc1ccco1`, the Potency entry is “inactive”.

On to `C[C@H]1CC[C@@H]2[C@@H](C)[C@H]3[C@H](C[C@H]4[C@@H]5CC=C6CC(O[C@@H]7O[C@H](CO)[C@H](O)[C@H](O[C@@H]8O[C@H](CO)[C@@H](O)[C@H](O)[C@H]8O)[C@H]7O[C@H]7O[C@@H](C)[C@H](O)[C@@H](O)[C@H]7O)CC[C@]6(C)[C@H]5CC[C@]34C)N2C1` (stereo partly specified), for which the Potency was 20 µM (active).

Turning to `ClC(Cl)(Cl)Cl`, the Potency result is “inactive”.

With `[O]=[Cd]`, the Potency entry is “inactive”.

As for `O=C/C=C/c1ccccc1`, the Potency entry is “inactive”.

With `C[C@H]1CCC[C@H](O)CCCCCc2cc(O)cc(O)c2C(=O)O1`, the Potency entry was “inactive”.

Take `O=CC=O`: the Potency entry is “inactive”.

On to `O=C(O)C(Cl)(Cl)Cl`, for which the Potency result is “inactive”.

As to `O=C1C=CC(=O)C=C1`, the Potency result is “inactive”.

Tested on in another assay: not listed separately
In words: MultiTox-Fluor Cytotoxicity Assay - LYMP1-003 - Live Cells (AID 962).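 Further: cells exposed to compound for 16 hours at 37 °C.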 Further: potency means the concentration at half of the fitted maximal effect. Particulars: LYMP1-003 lymphoblastoid cells, MultiTox-Fluor live-cell protease fluorescence; series mostly up to 92.2 µM. In short, it runs like this: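 Live-cell protease activity (GF-AFC substrate, 405/510 nm, 60 min at room temperature) after 16 h, 37 C compound exposure of human lymphoblastoid LYMP1-003 cells; concentration-response fitted to the Hill equation for AC50.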
For `CC(C)CCON=O`, the Potency entry was “inactive”.

As to `NNC(N)=O`, the Potency entry is “inactive”.

In the case of `O=[N+]([O-])c1ccccc1`, the Potency entry is “inactive”.

In the case of `ClCC1CO1` (stereo unspecified), the Potency entry is “inactive”.

On to `O=Cc1ccco1`, for which the Potency result was “inactive”.

On to `C[C@H]1CC[C@@H]2[C@@H](C)[C@H]3[C@H](C[C@H]4[C@@H]5CC=C6CC(O[C@@H]7O[C@H](CO)[C@H](O)[C@H](O[C@@H]8O[C@H](CO)[C@@H](O)[C@H](O)[C@H]8O)[C@H]7O[C@H]7O[C@@H](C)[C@H](O)[C@@H](O)[C@H]7O)CC[C@]6(C)[C@H]5CC[C@]34C)N2C1` (stereo partly specified), for which the Potency was 25.1 µM (active).

On to `ClC(Cl)(Cl)Cl`, for which the Potency entry is “inactive”.

Consider `[O]=[Cd]`, for which the Potency result is “inactive”.

Consider `O=C/C=C/c1ccccc1`, for which the Potency entry is “inactive”.

In the case of `C[C@H]1CCC[C@H](O)CCCCCc2cc(O)cc(O)c2C(=O)O1`, the Potency result was “inactive”.

With `O=CC=O`, the Potency entry is “inactive”.

On to `O=C(O)C(Cl)(Cl)Cl`, for which the Potency result is “inactive”.

For the compound `O=C1C=CC(=O)C=C1`, the Potency result was “inactive”.

Tested on in a further assay: not listed separately
In words: Cell Viability - LYMP1-003 - Assay at 24 hr (AID 963). Further: potency means the concentration at half of the fitted maximal effect. The settings on record: LYMP1-003 lymphoblastoid cell viability; series mostly up to 92.2 µM. In short, it runs like this: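 Concentration-response qHTS: ATP loss measured by CellTiter-Glo luminescence after 24 h compound exposure at 37 C. Cells were LYMP1-003 human lymphoblastoid, 2500 per well. AC50 derived via standard Hill equation modeling.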
For the compound `CC(C)CCON=O`, the Potency result was “inactive”.

`NNC(N)=O`: the Potency result was “inactive”.

For the compound `O=[N+]([O-])c1ccccc1`, the Potency result is “inactive”.

Turning to `ClCC1CO1` (stereo unspecified), the Potency result was “inactive”.

For the compound `O=Cc1ccco1`, the Potency entry is “inactive”.

As to `C[C@H]1CC[C@@H]2[C@@H](C)[C@H]3[C@H](C[C@H]4[C@@H]5CC=C6CC(O[C@@H]7O[C@H](CO)[C@H](O)[C@H](O[C@@H]8O[C@H](CO)[C@@H](O)[C@H](O)[C@H]8O)[C@H]7O[C@H]7O[C@@H](C)[C@H](O)[C@@H](O)[C@H]7O)CC[C@]6(C)[C@H]5CC[C@]34C)N2C1` (stereo partly specified), the Potency was 20 µM (active).

With `ClC(Cl)(Cl)Cl`, the Potency entry is “inactive”.

Turning to `[O]=[Cd]`, the Potency entry was “inactive”.

Take `O=C/C=C/c1ccccc1`: the Potency result is “inactive”.

On to `C[C@H]1CCC[C@H](O)CCCCCc2cc(O)cc(O)c2C(=O)O1`, for which the Potency entry is “inactive”.

For `O=CC=O`, the Potency entry is “inactive”.

Turning to `O=C(O)C(Cl)(Cl)Cl`, the Potency entry is “inactive”.

As for `O=C1C=CC(=O)C=C1`, the Potency entry is “inactive”.
